According to the supplement of paper PMC11732987, “Enantioselective OTUD7B fragment discovery through chemoproteomics screening and high-throughput optimisation” (Communications Chemistry, 2025):

What was measured:
Assay in all cases: log2 ratio of Biotin-Ahx-Ub-VS probe labelling (fragment/DMSO); higher = less target engagement (more negative = stronger competition), active = hit call of the paper (q ≤ 0.05, log2 ratio ≤ -1)
Conditions in all cases: compound concentration: 200 uM; treatment time: 3 h
USP34 = USP34 (UniProt Q70CQ2)
Summary of the method: (§1)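 Labelling with Biotin-Ahx-Ub-VS (0.5 µM final, 1 h) followed a 3 h triplicate treatment of HEK293T lysate (495 µg per sample, Tris/CHAPS/IGEPAL buffer with protease inhibitors) with fragment at 200 µM or vehicle. Labelled DUBs were NeutrAvidin-enriched, digested with LysC and trypsin, and run by diaPASEF LC-MS/MS. The values, average log2 fragment/vehicle ratios by unpaired t-test, come from global-median-normalised Spectronaut label-free quantities. Proteins with ≥2 unique peptides were used.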

USP36 = target: T1, USP36 (UniProt Q9P275)
T1 sequence (whole entry): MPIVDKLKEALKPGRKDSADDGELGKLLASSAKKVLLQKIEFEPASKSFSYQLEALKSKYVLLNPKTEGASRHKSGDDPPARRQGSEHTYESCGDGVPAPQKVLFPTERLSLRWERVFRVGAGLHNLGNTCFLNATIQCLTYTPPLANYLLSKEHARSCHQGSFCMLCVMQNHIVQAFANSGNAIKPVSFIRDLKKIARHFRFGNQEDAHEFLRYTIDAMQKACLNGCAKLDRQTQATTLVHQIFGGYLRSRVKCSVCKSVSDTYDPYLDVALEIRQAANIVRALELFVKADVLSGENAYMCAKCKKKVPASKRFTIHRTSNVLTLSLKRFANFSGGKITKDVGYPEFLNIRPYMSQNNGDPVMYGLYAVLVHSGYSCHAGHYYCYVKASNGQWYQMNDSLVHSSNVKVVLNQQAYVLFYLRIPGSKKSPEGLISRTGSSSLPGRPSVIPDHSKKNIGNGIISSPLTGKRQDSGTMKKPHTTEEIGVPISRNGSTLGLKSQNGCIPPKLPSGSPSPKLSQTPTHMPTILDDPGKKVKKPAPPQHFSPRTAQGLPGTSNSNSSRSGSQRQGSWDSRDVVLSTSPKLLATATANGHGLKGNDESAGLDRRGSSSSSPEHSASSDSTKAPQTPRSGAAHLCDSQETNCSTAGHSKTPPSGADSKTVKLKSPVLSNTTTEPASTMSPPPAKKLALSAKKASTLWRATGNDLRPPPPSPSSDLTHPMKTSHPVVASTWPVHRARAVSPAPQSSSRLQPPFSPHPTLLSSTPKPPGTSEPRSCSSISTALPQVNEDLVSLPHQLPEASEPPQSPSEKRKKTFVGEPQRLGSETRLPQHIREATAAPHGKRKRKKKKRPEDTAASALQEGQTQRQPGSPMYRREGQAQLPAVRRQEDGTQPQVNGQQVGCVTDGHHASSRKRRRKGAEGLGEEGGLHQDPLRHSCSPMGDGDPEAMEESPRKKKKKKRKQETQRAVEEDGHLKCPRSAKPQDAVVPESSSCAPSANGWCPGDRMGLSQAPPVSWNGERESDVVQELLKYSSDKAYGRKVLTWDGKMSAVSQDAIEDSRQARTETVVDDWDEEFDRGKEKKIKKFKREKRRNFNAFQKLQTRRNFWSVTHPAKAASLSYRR
Summary of the method: as §1

USP38 = target: T2, USP38 (UniProt Q8NB14)
T2 sequence (whole entry): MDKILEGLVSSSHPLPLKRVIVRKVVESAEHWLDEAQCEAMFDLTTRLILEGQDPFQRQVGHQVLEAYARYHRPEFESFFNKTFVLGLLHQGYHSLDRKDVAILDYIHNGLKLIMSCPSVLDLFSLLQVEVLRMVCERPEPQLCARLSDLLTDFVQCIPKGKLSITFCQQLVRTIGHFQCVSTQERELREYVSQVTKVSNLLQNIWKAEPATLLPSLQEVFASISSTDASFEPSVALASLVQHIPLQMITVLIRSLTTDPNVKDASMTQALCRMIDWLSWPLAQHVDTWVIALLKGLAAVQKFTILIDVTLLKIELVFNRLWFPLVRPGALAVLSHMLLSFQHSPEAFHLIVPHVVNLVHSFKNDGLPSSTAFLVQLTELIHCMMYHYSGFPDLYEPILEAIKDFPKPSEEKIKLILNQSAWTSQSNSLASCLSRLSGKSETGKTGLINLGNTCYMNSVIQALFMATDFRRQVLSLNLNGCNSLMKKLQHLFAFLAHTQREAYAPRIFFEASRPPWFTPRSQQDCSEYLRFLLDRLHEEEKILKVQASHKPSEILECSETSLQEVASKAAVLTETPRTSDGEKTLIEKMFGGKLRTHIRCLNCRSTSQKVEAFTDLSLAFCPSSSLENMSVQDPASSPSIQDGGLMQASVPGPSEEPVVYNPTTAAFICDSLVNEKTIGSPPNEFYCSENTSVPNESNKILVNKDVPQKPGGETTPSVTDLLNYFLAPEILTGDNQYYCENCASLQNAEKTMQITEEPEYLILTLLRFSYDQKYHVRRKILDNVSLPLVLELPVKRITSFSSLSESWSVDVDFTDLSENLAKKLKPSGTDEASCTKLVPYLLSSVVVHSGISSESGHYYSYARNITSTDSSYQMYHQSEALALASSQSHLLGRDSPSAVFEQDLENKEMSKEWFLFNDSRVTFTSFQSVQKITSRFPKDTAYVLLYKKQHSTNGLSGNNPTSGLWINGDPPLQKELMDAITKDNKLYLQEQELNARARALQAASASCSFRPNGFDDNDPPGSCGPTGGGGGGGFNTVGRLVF
Summary of the method: as §1

USP39 = target: T3, USP39 (UniProt Q53GS9)
T3 sequence (whole entry): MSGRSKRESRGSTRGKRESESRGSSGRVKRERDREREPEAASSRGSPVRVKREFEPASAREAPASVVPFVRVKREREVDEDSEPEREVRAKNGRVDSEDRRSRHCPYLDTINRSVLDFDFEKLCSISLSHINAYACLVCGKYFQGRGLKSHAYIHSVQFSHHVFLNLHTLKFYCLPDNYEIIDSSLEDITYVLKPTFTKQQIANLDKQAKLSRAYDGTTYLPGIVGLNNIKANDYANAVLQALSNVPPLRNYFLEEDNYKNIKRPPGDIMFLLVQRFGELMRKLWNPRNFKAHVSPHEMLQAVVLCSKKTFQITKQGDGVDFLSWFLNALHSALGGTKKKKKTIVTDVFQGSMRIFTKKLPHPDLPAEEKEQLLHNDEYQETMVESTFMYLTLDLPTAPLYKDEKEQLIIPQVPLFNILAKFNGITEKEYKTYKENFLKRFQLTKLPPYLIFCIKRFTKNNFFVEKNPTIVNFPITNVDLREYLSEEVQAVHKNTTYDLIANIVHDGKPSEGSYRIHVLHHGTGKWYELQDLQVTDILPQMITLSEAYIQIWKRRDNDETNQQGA
Summary of the method: as §1

USP4 = target: T4, USP4 (UniProt Q13107)
T4 sequence (whole entry): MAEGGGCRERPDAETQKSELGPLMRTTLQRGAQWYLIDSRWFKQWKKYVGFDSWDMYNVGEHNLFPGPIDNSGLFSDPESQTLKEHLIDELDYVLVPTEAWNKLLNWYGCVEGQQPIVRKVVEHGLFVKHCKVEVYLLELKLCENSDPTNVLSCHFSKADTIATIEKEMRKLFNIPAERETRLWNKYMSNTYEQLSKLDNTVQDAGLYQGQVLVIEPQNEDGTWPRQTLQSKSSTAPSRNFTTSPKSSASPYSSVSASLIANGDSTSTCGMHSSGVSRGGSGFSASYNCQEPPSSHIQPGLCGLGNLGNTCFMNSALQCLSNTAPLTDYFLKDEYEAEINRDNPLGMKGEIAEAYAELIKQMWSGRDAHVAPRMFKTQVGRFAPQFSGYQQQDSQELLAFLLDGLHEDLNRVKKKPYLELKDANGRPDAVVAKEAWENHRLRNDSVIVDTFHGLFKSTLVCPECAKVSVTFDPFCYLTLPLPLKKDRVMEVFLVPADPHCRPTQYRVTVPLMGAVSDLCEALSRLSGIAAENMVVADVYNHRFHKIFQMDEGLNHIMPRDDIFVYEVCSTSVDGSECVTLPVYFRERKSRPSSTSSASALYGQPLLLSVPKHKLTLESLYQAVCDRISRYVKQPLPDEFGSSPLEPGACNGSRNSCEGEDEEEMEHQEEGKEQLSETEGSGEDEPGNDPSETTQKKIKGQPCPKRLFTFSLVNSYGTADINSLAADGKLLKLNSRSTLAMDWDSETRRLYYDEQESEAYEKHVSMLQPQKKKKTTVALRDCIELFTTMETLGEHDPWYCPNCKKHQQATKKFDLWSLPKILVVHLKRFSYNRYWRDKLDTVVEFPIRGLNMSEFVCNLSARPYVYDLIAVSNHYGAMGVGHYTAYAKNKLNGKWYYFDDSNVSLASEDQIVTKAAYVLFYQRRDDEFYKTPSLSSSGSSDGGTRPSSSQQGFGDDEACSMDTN
Summary of the method: as §1

Measured: log2 ratio of Biotin-Ahx-Ub-VS probe labelling

Sequence of USP34 (Q70CQ2 whole entry, the tested form may be a part): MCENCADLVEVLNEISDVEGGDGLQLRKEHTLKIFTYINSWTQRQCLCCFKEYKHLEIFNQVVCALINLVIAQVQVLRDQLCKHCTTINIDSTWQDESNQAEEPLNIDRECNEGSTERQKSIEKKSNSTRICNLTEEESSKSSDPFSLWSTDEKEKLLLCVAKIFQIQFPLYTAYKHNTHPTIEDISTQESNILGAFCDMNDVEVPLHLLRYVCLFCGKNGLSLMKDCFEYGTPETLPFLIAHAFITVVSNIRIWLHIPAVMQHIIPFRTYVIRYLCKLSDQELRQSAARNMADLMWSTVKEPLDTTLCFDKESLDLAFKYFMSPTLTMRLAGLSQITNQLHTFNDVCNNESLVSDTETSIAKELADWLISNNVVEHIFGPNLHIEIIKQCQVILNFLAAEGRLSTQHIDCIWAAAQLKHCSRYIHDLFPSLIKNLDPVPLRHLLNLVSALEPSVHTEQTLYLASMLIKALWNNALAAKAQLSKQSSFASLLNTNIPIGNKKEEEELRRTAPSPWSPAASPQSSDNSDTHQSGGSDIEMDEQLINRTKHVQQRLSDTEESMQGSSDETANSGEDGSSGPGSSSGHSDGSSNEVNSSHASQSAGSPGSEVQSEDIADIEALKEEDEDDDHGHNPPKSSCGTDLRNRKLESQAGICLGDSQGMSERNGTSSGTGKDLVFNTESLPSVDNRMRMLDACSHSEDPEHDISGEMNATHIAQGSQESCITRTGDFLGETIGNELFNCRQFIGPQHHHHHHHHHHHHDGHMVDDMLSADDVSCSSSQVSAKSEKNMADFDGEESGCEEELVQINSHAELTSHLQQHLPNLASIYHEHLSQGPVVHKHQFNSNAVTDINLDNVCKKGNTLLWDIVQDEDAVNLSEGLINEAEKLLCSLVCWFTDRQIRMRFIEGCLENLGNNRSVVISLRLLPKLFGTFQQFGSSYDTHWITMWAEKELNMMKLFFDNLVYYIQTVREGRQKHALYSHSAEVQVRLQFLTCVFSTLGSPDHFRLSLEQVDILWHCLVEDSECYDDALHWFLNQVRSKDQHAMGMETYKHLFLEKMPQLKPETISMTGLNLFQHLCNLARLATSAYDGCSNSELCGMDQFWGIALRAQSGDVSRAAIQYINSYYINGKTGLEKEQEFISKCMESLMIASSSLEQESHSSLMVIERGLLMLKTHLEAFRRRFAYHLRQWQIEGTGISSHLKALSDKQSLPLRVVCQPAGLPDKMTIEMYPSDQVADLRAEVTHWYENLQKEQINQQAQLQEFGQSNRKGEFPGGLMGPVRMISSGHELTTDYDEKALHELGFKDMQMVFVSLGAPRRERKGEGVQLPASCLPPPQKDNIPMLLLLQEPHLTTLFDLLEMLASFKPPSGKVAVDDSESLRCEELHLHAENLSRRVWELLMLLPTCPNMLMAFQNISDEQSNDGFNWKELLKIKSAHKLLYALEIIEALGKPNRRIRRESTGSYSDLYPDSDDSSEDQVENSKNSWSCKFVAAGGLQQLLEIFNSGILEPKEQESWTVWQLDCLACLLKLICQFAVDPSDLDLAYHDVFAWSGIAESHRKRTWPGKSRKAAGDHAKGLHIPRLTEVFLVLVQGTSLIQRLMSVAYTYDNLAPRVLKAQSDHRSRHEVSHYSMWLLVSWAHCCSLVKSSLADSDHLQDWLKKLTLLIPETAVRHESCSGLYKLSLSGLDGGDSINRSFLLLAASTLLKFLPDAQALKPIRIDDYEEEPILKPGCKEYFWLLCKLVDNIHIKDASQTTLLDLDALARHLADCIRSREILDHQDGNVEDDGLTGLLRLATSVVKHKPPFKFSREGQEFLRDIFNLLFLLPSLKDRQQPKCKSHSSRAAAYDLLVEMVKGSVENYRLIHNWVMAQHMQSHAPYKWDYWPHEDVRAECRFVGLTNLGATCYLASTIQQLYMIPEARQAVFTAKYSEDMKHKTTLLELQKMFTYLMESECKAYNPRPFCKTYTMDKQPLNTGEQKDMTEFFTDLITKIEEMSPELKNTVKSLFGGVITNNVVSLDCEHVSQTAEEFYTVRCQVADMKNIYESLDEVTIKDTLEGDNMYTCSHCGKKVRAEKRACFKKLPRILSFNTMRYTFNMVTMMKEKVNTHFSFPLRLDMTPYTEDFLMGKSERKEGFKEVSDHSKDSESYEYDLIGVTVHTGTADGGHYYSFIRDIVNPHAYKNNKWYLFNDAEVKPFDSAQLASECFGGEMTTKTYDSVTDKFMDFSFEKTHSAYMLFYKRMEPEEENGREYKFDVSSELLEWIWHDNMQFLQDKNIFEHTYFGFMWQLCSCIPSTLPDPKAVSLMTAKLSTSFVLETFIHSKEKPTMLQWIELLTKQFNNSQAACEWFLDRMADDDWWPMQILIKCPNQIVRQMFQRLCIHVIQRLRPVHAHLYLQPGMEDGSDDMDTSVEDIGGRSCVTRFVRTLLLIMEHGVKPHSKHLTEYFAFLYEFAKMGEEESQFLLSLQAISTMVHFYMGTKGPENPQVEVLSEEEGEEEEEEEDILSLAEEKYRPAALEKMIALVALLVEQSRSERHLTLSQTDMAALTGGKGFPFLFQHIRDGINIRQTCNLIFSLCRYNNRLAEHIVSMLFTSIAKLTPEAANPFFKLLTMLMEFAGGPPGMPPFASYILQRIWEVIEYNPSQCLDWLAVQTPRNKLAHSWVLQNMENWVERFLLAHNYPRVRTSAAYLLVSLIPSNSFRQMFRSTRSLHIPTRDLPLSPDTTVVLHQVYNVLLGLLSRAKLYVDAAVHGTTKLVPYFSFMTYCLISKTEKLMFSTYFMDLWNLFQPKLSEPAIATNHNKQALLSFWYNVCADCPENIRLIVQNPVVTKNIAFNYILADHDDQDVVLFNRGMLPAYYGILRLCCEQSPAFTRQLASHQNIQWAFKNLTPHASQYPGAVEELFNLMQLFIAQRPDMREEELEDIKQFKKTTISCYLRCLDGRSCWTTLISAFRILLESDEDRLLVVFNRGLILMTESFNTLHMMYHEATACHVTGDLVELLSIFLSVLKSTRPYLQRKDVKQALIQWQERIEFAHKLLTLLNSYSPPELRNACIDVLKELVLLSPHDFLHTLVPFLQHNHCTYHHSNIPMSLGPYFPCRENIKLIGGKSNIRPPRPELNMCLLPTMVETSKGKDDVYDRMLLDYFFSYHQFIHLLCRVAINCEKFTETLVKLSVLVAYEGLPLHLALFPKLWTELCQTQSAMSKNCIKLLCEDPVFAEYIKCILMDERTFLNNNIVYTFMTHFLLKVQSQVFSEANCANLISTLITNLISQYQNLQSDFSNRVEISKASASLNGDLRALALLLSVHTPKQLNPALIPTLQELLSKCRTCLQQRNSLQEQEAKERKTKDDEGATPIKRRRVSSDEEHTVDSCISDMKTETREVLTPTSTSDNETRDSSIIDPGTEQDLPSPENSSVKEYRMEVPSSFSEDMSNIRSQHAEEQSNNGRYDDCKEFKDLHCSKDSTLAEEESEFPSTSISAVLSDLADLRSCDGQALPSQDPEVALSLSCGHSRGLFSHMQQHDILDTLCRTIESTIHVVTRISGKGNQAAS

Cl.Cn1c(CNC(=O)CCl)nc2cccnc21
inactive: USP34 -0.174 | USP36 -0.125 | USP38 0.0315 | USP39 0.234 | USP4 -0.102
